Compounds with a hit are over-represented: about 2.2% of the library has one in this group of screens.
ANO1 activ: TMEM16A chloride channel activators or potentiators, primary screen, cell-based, HTS; Anoctamin-1 (Mus musculus), Q8BHY3; HEK293 TMEM16A/YFP-H148Q/I152L, iodide quench fluorescence; hits give low values; B-score at 10 µM; 0.3% of 340,000 active;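 active means fluorescence-ratio B-score plate-corrected deviation score at least 3 library SD below zero, with starting fluorescence score within 5 deviations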;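 further: channel opened by trigger with iodide after compound preincubation; score built on the fluorescence ratio of max minus min over baseline; more negative score means more quench and so TMEM16A activation or potentiation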
Target sequence (Q8BHY3 whole entry, looked up): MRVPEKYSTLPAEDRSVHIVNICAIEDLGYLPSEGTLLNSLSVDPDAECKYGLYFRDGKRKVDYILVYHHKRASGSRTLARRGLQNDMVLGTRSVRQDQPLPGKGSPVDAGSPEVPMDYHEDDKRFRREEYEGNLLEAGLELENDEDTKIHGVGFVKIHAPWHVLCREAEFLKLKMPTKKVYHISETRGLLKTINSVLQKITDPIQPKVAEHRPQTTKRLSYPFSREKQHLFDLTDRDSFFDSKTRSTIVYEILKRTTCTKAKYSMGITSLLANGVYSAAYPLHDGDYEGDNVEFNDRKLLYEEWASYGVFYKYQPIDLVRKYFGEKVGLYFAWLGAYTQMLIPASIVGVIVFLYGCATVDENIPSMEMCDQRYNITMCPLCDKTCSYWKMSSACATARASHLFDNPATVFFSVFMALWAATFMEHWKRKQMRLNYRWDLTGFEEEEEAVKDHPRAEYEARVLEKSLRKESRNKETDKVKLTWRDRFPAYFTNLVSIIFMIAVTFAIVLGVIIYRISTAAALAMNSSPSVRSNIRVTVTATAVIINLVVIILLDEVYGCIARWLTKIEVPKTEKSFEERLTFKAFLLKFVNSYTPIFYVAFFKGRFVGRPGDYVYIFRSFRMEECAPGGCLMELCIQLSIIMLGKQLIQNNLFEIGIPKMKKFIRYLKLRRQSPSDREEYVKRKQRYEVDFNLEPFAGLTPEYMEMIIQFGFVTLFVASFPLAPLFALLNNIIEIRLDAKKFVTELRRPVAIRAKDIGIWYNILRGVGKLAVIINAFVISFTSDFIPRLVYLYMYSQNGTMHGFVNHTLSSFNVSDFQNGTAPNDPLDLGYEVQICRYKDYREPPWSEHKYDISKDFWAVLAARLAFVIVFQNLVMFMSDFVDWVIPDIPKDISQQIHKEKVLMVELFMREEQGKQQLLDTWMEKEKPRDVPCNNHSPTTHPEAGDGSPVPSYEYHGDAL
M1 ag parental: counter-screen for M1 agonists: effect in parental CHO-K1 cells; AID 602248, 2012; Fluo-8 calcium fluorescence; scaled to maximal ATP response, vehicle zero; activation, % at 3 µM; 0.48% of 360,000 active; in the data active means activation above about 15%;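 further: untransfected CHO-K1 host cells lacking M1 receptor as counterscreen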
CHO-K1 Ca PAM: nonselective calcium activators in parental CHO-K1 cells, primary screen, counter-screen for M1 PAM project, cell-based, Fluo-8 calcium fluorescence, full deck, 1536-well; ATP EC20; 0% at ATP EC20, 100% at ATP max; activation, % at 3 µM; 0.02% of 360,000 active; AID 602247, 2012;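 active means activation above the run cutoff, the mean activation of all test compounds plus 3 SD, cut at about 40% in these data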;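 further: peak over basal fluorescence ratio in a 140 s read after ATP addition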
NTR1 ag: agonists of human NTR1, primary screen, imaging, U2OS cells, beta-arrestin-GFP, high content; Neurotensin receptor type 1 (Homo sapiens), P30989; NTR1-U2OS beta-arrestin-GFP spot imaging, agonist mode; activation, % at 20 µM; 0.17% of 330,000 active;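 active means activation at or above 40% of the spot to cytoplasm intensity ratio, with at least 20 cells analyzed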
ANO1 block: TMEM16A chloride channel inhibitors, primary screen, cell-based, HTS. Anoctamin-1 (Mus musculus), Q8BHY3. HEK293 TMEM16A/YFP iodide influx fluorescence, ionomycin. normalized B-score (activity score, 25-100; higher = stronger inhibition) at 10 µM. 1.2% of 310,000 active. AID 588511, 2011;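 active means ratio plate-corrected score three or more library SD toward inhibition, starting fluorescence score within five deviations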;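 further: score derived from kinetic fluorescence span divided by baseline fluorescence per well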
CHO-K1 Ca antag: nonselective inhibitor or artifact in parental CHO-K1 cells | inhibition, % at 3 µM | 0.6% of 360,000 active | ATP-induced calcium, Fluo-8 fluorescence;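 active means inhibition above a per-plate cutoff, the plate's mean sample inhibition plus 3 SD, cut at about 24% in these data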
NTR1 ag conf: NTR1 agonists, single-dose retest, confirmation, imaging, U2OS cells, beta-arrestin-GFP, single concentration. shares compounds with NTR1 ag. NTR1-U2OS beta-arrestin-GFP translocation imaging. activation, % at 20 µM. 38% of 480 active;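 active means mean activation at 20 µM of at least 40%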
TMEM16A reconf: TMEM16A chloride channel inhibitors, confirmation, cell-based, re-confirmation; shares compounds with ANO1 block; HEK293 TMEM16A/YFP-H148Q, iodide quench fluorescence; ionomycin added to raise cell calcium; inhibition, % at 10 µM; 39% of 2,300 active;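 active means mean duplicate percent inhibition, scaled so buffer wells are 0 and the reference blocker 100, over three buffer SD above buffer mean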
TMEM16A Ca cntr: calcium mobilization in TMEM16A/YFP HEK293 cells, confirmation, counter-screen for TMEM16A inhibitor project; shares compounds with ANO1 block; Fluo4 calcium mobilization; calcium response (% of ionomycin), % at 10 µM; 2% of 2,300 active; AID 652231, 2013;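 active means duplicate-averaged calcium signal over 20% of the ionomycin maximum, relative to buffer baseline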;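 further: each well's signal is peak minus trough fluorescence divided by its pre-addition baseline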
YFP-HEK293 quench: iodide YFP quench changes in parental YFP-HEK293, counter-screen for TMEM16A inhibitor project, cell-based; YFP ratio F(max-min)/F0 at 10 µM; ionomycin; shares compounds with ANO1 block; 2,300 tested, under 10 active;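 active means yellow fluorescent protein signal ratio exceeding the buffer control mean by over 5 SD of those controls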;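 further: ratio is mean of duplicate wells from kinetic YFP trace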
ClC-1 rat inh: ClC-1 chloride channel inhibition, selectivity assay for TMEM16A inhibitor project, cell-based, voltage-dependent ClC-1 | 2,300 tested, under 10 active | AID 652236, 2013 | CHO ClC-1-YFP, iodide influx fluorescence quench; iodide control reads 0, buffer control 100 | ratio percent, % at 10 µM | shares compounds with ANO1 block;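 active means duplicate-mean ratio percent above the mean of iodide-only control wells, which defines zero, plus 5 of their SD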;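 further: higher percent means stronger block of ClC-1 iodide influx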
Of the large screens only hits and unclear results are named; the others gave an inactive call (follow-up assays come after a bar, where shown).

NC(Cc1ccccc1)c1nn[nH]n1 (stereo not drawn)	none (no result: NTR1 ag, ANO1 block)
CCN(CC)c1ccc(N=Cc2c(O)n(-c3ccc(OC)cc3)c(=O)[nH]c2=O)cc1	none
Cc1cccc(N2C(=O)NC(=O)/C(=C/c3cc4c(cc3[N+](=O)[O-])OCO4)C2=O)c1	none | TMEM16A reconf inactive | TMEM16A Ca cntr 120% | YFP-HEK293 quench inactive | ClC-1 rat inh inactive
CCC(=NCc1ccco1)c1c(O)n(C)c(=O)n(C)c1=O	none
O=[N+]([O-])c1ccc(N2CCCCCC2)c2ncccc12	ANO1 block 25 | TMEM16A reconf inactive | TMEM16A Ca cntr inactive | YFP-HEK293 quench inactive | ClC-1 rat inh inactive
CCOC(=O)C1(CCc2ccccc2)CCN(Cc2ccc(NC(C)=O)cc2)CC1	none
c1ccc(-c2cc(-c3ccccc3)[n+](-c3ccccc3)c(-c3ccccc3)c2)cc1	NTR1 ag 67, ANO1 block 25 | NTR1 ag conf 65
O=C1C=C2c3ccccc3CC(C(=O)O)C2CC1 (stereo not drawn)	none (no result: ANO1 activ, NTR1 ag, ANO1 block)
O=C(COc1ccccc1)c1cn(Cc2ccccc2)c2ccccc12	none | TMEM16A reconf inactive | TMEM16A Ca cntr inactive | YFP-HEK293 quench inactive | ClC-1 rat inh inactive
O=[N+]([O-])c1ccc(N2CCCCC2)c2ncccc12	none
Cc1cc2c(C(F)(F)F)cc(=O)oc2c2c1NCCC2	none | TMEM16A reconf 18% | TMEM16A Ca cntr 30% | YFP-HEK293 quench inactive | ClC-1 rat inh inactive
CCOC(=O)C1SC2(C(F)(F)F)CC1(O)c1c(C)cc(C)nc1O2 (stereo not drawn)	ANO1 block 25 | TMEM16A reconf inactive | TMEM16A Ca cntr inactive | YFP-HEK293 quench inactive | ClC-1 rat inh inactive
CC1C(=O)CC2(C(C)C)CC12 (stereo not drawn)	none (no result: ANO1 activ, NTR1 ag, ANO1 block)
CN(C)c1ccc(-[n+]2c(-c3ccccc3)cc(-c3ccccc3)cc2-c2ccccc2)cc1	none (no result: ANO1 block)
C=C1C(O)[C@@H]2O[C@]3(CC[C@H](/C=C/C(C)[C@@H]4CC(C)=CC5(O[C@H](C[C@@](C)(O)C(=O)O)CCC5O)O4)O3)CC[C@H]2O[C@@H]1C(O)CC(C)[C@H]1OC2(CCCCO2)CCC1C (stereo partly drawn)	none (no result: ANO1 activ, M1 ag parental, CHO-K1 Ca PAM, ANO1 block, CHO-K1 Ca antag)
CCOC(=O)[C@]12Cc3ccccc3[C@H]1N(CCC(=O)OC)C(=O)c1cc(OC)ccc12	none (no result: ANO1 activ, NTR1 ag, ANO1 block)
Cn1cccc1CN1CCN(C(=O)COc2ccccc2)CC1	none
S=C(NCCc1ccccc1)N1Cc2cc(N3CCCCC3)ccc2-n2nncc2C1	none (no result: ANO1 activ, NTR1 ag, ANO1 block)
CCC(=NCCc1ccccc1)c1c(O)n(C)c(=O)n(C)c1=O	ANO1 block 25 | TMEM16A reconf inactive | TMEM16A Ca cntr inactive | YFP-HEK293 quench inactive | ClC-1 rat inh inactive
CN1CCc2nc(N)c(C#N)c(-c3ccccc3)c2C1	none | TMEM16A reconf inactive | TMEM16A Ca cntr inactive | YFP-HEK293 quench inactive | ClC-1 rat inh inactive
Clc1ccc(CCNCc2ccncc2)c(Cl)c1	M1 ag parental 16, ANO1 block 25 | TMEM16A reconf inactive | TMEM16A Ca cntr inactive | YFP-HEK293 quench inactive | ClC-1 rat inh inactive
CCN(CC)c1ccc(N=Cc2c(O)n(-c3ccc(Cl)cc3)c(=O)[nH]c2=O)cc1	none | TMEM16A reconf inactive | TMEM16A Ca cntr inactive | YFP-HEK293 quench inactive | ClC-1 rat inh inactive
Cc1cccc(C)c1-n1nnnc1C(c1ccccc1OC(F)(F)F)N1CCC(n2c(=O)[nH]c3ccccc32)CC1 (stereo not drawn)	none (no result: ANO1 activ, NTR1 ag, ANO1 block)
CCC(C)c1cnc(CC(C)C)c(=O)n1O (stereo not drawn)	none (no result: ANO1 activ, NTR1 ag, ANO1 block)
CCOC(=O)[C@]12Cc3cc4ccccc4cc3[C@H]1N(Cc1ccccc1)C(=O)c1ccccc12	none (no result: ANO1 activ, NTR1 ag, ANO1 block)
CCOC(=O)c1cc2c(cn1)[C@H](CCO)NC2	none (no result: ANO1 activ, NTR1 ag, ANO1 block)
c1ccc(CCN2CCC(N3CCN(c4ccccc4)CC3)CC2)cc1	ANO1 block 25 | TMEM16A reconf inactive | TMEM16A Ca cntr inactive | YFP-HEK293 quench inactive | ClC-1 rat inh inactive
CC(C)CCNC(=O)c1c(N)n(CC2CCCO2)c2nc3ccccc3nc12 (stereo not drawn)	NTR1 ag 43 | NTR1 ag conf inactive
O=C(Cc1cccs1)N1CCC2(CC1)OCCO2	none | TMEM16A reconf inactive | TMEM16A Ca cntr inactive | YFP-HEK293 quench inactive | ClC-1 rat inh inactive
Cn1nc(-c2ccc(OCC(=O)N3CCN(Cc4ccccc4)CC3)cc2)c2ccccc2c1=O	ANO1 block 100 | TMEM16A reconf 20% | TMEM16A Ca cntr inactive | YFP-HEK293 quench inactive | ClC-1 rat inh inactive
CCOC(=O)[C@]12Cc3cc(Cl)ccc3[C@H]1N(C(C)C)C(=O)c1ccccc12	none (no result: ANO1 activ, NTR1 ag, ANO1 block)
CCOC(=O)C1(CCc2ccccc2)CCN(Cc2ccc3c(c2)OCCO3)CC1	ANO1 block 25 | TMEM16A reconf inactive | TMEM16A Ca cntr inactive | YFP-HEK293 quench inactive | ClC-1 rat inh inactive
COC(=O)C1=C(c2cccc(OC)c2OC)C[C@@H]2CC[C@H]1N2C(=O)NCCS(C)=O (stereo partly drawn)	ANO1 block 100 | TMEM16A reconf inactive | TMEM16A Ca cntr inactive | YFP-HEK293 quench inactive | ClC-1 rat inh inactive
Cc1ccc(-c2cc(-c3ccccc3)cc(-c3ccccc3)[n+]2-c2ccccc2)cc1	NTR1 ag 50, ANO1 block 100, CHO-K1 Ca antag 30 | NTR1 ag conf 82
CCOC(=O)[C@]12Cc3cc(C)ccc3[C@H]1N(C)C(=O)c1cc(OC)ccc12	none (no result: ANO1 activ, NTR1 ag, ANO1 block)
Cc1oc(-c2cccs2)nc1CSCC(=O)N1CCC2(CC1)OCCO2	none
